Rows were chosen to be rich in hits. Some 13% of all compounds tested hit in one or more screens of this group.
WT yeast gro inh: growth inhibition of WT strain, primary screen, mitochondrial fusion inhibitor project, WT and mutant strains, chemical genetic; inhibition, % at 10 µM; 190,000 compounds, 2.1% hits; mitochondrial fusion phenotypic screen; in the data active means inhibition above about 58%; tested in S. cerevisiae
RAM inhibit: inhibitors of the yeast RAM network, primary screen, dse1pr::URA3 reporter, 5-FOA selection; S. cerevisiae dse1pr::URA3 reporter, 5-FOA growth OD615, 2 d; analog-sensitive cbk1-as2 kinase mutant strain; 190,000 compounds, 1.8% hits; inhibition, % at 50 µM;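 active means inhibition above a set limit, 3 SD over mean compound inhibition, cut at about 8.4% in these data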;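 further: inhibition rescues growth on 5-FOA so higher OD means more RAM inhibition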
CHOP inhibitor: inhibitors of CHOP promoter induction, primary screen, cell-based, unfolded protein response, luciferase reporter. CHO-K1 CHOP-promoter luciferase, tunicamycin-induced, 15-18 h. AID 2732, 2010. 220,000 compounds, 3.8% hits. inhibition, % at 10 µM;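 active means compounds that reduced the stress-induced luciferase reporter signal by more than about 70% of percent inhibition, limit read from the data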
Lmaj promast: Leishmania major promastigote growth inhibition, primary screen. Leishmania major promastigotes, resazurin fluorescence viability. inhibition, % at 10 µM. 200,000 compounds, 9% hits. AID 1063, 2008; in the data active means inhibition above about 50%;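 further: promastigotes grown with compound for 44 hours at 28 °C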
Hits are given with their value.

For O=C(COCC(=O)N1CCOCC1)N1CCOCC1 the results were WT yeast gro inh inactive, RAM inhibit inactive, CHOP inhibitor inactive and Lmaj promast inactive.
Screening Cc1ccc(-c2nc(N)sc2-c2ccccc2)cc1C returned WT yeast gro inh 73.4, RAM inhibit inactive, CHOP inhibitor 86.7 and Lmaj promast inactive.
Cc1ccc(S(=O)(=O)c2cc3c(=O)n4ccccc4nc3n(Cc3ccco3)c2=N)cc1 was read as WT yeast gro inh inactive, RAM inhibit inactive, CHOP inhibitor inactive and Lmaj promast 62.
C=CCCC(=O)Nc1nc(C)c(-c2csc(Nc3ccccc3OC)n2)s1 was read as WT yeast gro inh inactive, RAM inhibit inactive, CHOP inhibitor inactive and Lmaj promast 70.
For CC(C)Cn1cnc2c(c(-c3ccccc3)c(-c3ccccc3)n2Cc2ccco2)c1=N the results were WT yeast gro inh inactive, RAM inhibit inactive, CHOP inhibitor inactive and Lmaj promast 100.
Screening O=C(NCc1ccco1)/C(=C\c1cccnc1)NC(=O)c1ccccc1F returned WT yeast gro inh inactive, RAM inhibit inactive, CHOP inhibitor inactive and Lmaj promast 53.
`CCC(=O)N1CCc2cc(Br)cc(S(=O)(=O)NCCN3CCCCC3CC)c21` (configuration not stated) gave WT yeast gro inh inactive, RAM inhibit inactive, CHOP inhibitor inactive and Lmaj promast inactive.
Screening c1ccc(-c2ccccc2OCCOCCN2CCNCC2)cc1 returned WT yeast gro inh inactive, RAM inhibit inactive, CHOP inhibitor inactive and Lmaj promast 82.
Screening Cc1cccc2cc(CN(Cc3cccnc3)C(=S)NCCCN(C)C)c(=O)[nH]c12 returned WT yeast gro inh inactive, RAM inhibit inactive, CHOP inhibitor inactive and Lmaj promast inactive.
Screening CC(=O)c1cccc(CN2CCN(C3CCCC3)C(CCO)C2)c1 (configuration not stated) returned WT yeast gro inh inactive, RAM inhibit inactive, CHOP inhibitor inactive and Lmaj promast inactive.
Screening CCOc1ncccc1C(=O)OCC(=O)Nc1cccc(S(N)(=O)=O)c1 returned WT yeast gro inh inactive, RAM inhibit inactive, CHOP inhibitor inactive and Lmaj promast inactive.
For Cc1ccc(C(C(=O)NC2CCCC2)N(Cc2ccco2)C(=O)CCC(=O)Nc2cc(C)on2)cc1 (configuration not stated) the results were WT yeast gro inh inactive, RAM inhibit inactive, CHOP inhibitor inactive and Lmaj promast 82.
Screening O=C(Nc1ccccc1)C(=O)Nc1ccccn1 returned WT yeast gro inh inactive, RAM inhibit inactive, CHOP inhibitor inactive and Lmaj promast inactive.
Screening CCOC(=O)c1nc2sc(C)c(C)c2c(=O)[nH]1 returned WT yeast gro inh inactive, RAM inhibit inactive, CHOP inhibitor inactive and Lmaj promast inactive.
For Cc1ccc(S(C)(=O)=O)cc1S(=O)(=O)Nc1ccccc1 the results were WT yeast gro inh inactive, RAM inhibit inactive, CHOP inhibitor inactive and Lmaj promast 50.
COC(=O)C1=C(C(=O)OC)SC2(S1)C(C(=O)OC)=C(C(=O)OC)SC1=C2c2cc(C)ccc2NC1(C)C was read as WT yeast gro inh inactive, RAM inhibit inactive, CHOP inhibitor 73 and Lmaj promast inactive.
CCOCCCNCc1ccc(OCCC(C)C)c(OC)c1 was read as WT yeast gro inh inactive, RAM inhibit inactive, CHOP inhibitor inactive and Lmaj promast 85.4.
Screening O=C1CCCc2c1[nH]c1ccc(CN3CCCCC3)cc21 returned WT yeast gro inh inactive, RAM inhibit inactive, CHOP inhibitor inactive and Lmaj promast 59.
`CC(C)Cn1c(N)c(C(=O)CSc2nc3ccccc3c(=O)n2CCCN2CCOCC2)c(=O)n(C)c1=O` gave WT yeast gro inh inactive, RAM inhibit inactive, CHOP inhibitor inactive and Lmaj promast inactive.
Screening COc1ccc(C2C(Oc3ccccc3)C(=O)N2c2cc(C)ccc2C)cc1OC (configuration not stated) returned RAM inhibit inactive, CHOP inhibitor inactive and Lmaj promast inactive.
For O=C(NCCC1=CCCCC1)c1ccc(CN2CCOCC2)cc1 the results were WT yeast gro inh inactive, RAM inhibit inactive, CHOP inhibitor inactive and Lmaj promast 81.2.

Screening data (PubChem BioAssay)
